PubChem BioAssay (NCI)
Compounds without any hit were thinned out: in the full panel of roughly 83,000, 20% have a hit.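 96-well plates, one dose, 48 hours. Percent growth reported; active if below 10.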 Values without a mark were called inactive. The source made the active and inactive calls.

Tests used:
Experiment in all cases: NCI-60 one-dose screen, 48 h (100 = growth as untreated, 0 = no growth, -100 = all killed)
NCI-H23 lung = details: 10 µM unless noted
NCI-H226 lung = details: 10 µM unless noted
NCI-H322M lung = details: 10 µM unless noted
NCI-H460 lung = details: 10 µM unless noted
A549/ATCC NSCLC = details: 10 µM unless noted
786-0 renal = details: 10 µM unless noted
COLO 205 colon = details: 10 µM unless noted
DU-145 prostate = details: 10 µM unless noted
K-562 leukemia = details: 10 µM unless noted
MALME-3M melanoma = details: 10 µM unless noted
MDA-MB-231 breast = details: 10 µM unless noted
RXF 393 renal = details: 10 µM unless noted
SF-268 CNS = details: 10 µM unless noted
SF-295 CNS = details: 10 µM unless noted
M14 melanoma = details: 10 µM unless noted
SF-539 CNS = details: 10 µM unless noted
UACC-257 melanoma = details: 10 µM unless noted
HOP-92 NSCLC = details: 10 µM
NCI-H522 lung = details: 10 µM

Row | Structure (SMILES) | growth (NCI-H23 lung) | growth (NCI-H226 lung) | growth (NCI-H322M lung) | growth (NCI-H460 lung) | growth (A549/ATCC NSCLC) | growth (786-0 renal) | growth (COLO 205 colon) | growth (DU-145 prostate) | growth (K-562 leukemia) | growth (MALME-3M melanoma) | growth (MDA-MB-231 breast) | growth (RXF 393 renal) | growth (SF-268 CNS) | growth (SF-295 CNS) | growth (M14 melanoma) | growth (SF-539 CNS) | growth (UACC-257 melanoma) | growth (HOP-92 NSCLC) | growth (NCI-H522 lung)
1 | CSc1nc(N)n2nccc2n1 | 107% | 83.9% | 102% | 104% | 102% | 97.2% | 105% | 117% | 96.6% | 95.3% | 100% | 112% | 118% | 95.7% | 101% | – | – | – | –
2 | CCCCS(=O)(=O)c1cc(Nc2ccc(O)c3c2C(=O)c2ccccc2C3=O)ccc1C | 45.7% | 87.8% | 27.6% | 14.9% | 28.3% | 87.1% | 70.7% | 42.1% | 67% | 2.26% (active) | 71.8% | 76.1% | 84.5% | – | 21% | 86.8% | 75.8% | – | –
3 | CCS(=O)(=O)N[C@@H]1O[C@H](COC(C)=O)C(OC(C)=O)[C@H](OC(C)=O)C1OC(C)=O (stereo partly drawn) | 102% | 109% | 115% | – | 88.7% | 104% | 113% | 105% | 99.4% | 115% | 110% | 88.1% | 94.4% | 111% | – | 95.1% | – | 95.4% | 83.7%
4 | CCCCCCCCCC[N+](C)(C)N | 104% | 92.3% | 97.7% | 111% | 97.6% | 81.9% | 100% | 111% | 71.6% | 95% | 101% | 81.8% | 98.6% | 98.4% | 105% | 89.1% | 94.7% | – | –
5 | Oc1ccc(Br)cc1/C=N/NC(=S)NC12CC3CC(CC(C3)C1)C2 | 1.36% (active) | 31.5% | 36.5% | 2.18% (active) | 8.34% (active) | 54.8% | 68% | 9.26% (active) | 0.99% (active) | 17.6% | -4.61% (active) | -15.6% (active) | 8.34% (active) | 17% | 20.6% | 36.7% | 26.1% | – | –
6 | Clc1ccc(I)c2ccccc12 | 106% | 103% | 95.3% | 112% | 108% | 93.4% | 110% | 111% | 102% | 97.6% | 110% | 113% | 101% | 102% | 101% | 105% | 101% | – | –
7 | CN(CCC#N)c1ccc(/C=C(\C#N)c2cccc(C(F)(F)F)c2)cc1 | 66.2% | 65.7% | 86.5% | 74% | 36.3% | 74.9% | 49.5% | 82.5% | 21% | 58.2% | 58.8% | 71.7% | 81.7% | 95.8% | 55.9% | 68% | – | – | –
8 | COC(=O)[C@H](Cc1cn(C)cn1)NC(=O)[C@H](Cc1c[nH]c2ccccc12)NC(=O)Nc1cc(C(F)(F)F)cc(C(F)(F)F)c1 | -72.4% [100 µM] (active) | -47.9% [100 µM] (active) | -41.9% [100 µM] (active) | -25.8% [100 µM] (active) | -50.8% [100 µM] (active) | -83.8% [100 µM] (active) | -77.1% [100 µM] (active) | -88.1% [100 µM] (active) | -59.3% [100 µM] (active) | -70.2% [100 µM] (active) | -92.4% [100 µM] (active) | -81.2% [100 µM] (active) | -79.9% [100 µM] (active) | – | -83.8% [100 µM] (active) | -69.1% [100 µM] (active) | -67.6% [100 µM] (active) | – | –
9 | O=C(/C(Br)=C/c1ccccc1)c1ccccc1 | 93.3% | 110% | 107% | 84.9% | 78.6% | -90.5% (active) | -70.8% (active) | 64.1% | -1.65% (active) | -36.9% (active) | 42.6% | -58.2% (active) | 78.9% | 103% | -95.4% (active) | -41.7% (active) | -5.24% (active) | – | –
10 | O=C(Nc1ccc(-n2cc(-c3ccncc3)c(-c3ccc(Cl)c(O)c3)n2)cc1)c1ccc(Cl)c(Cl)c1 | 45.7% | 107% | 97.1% | 8.3% (active) | 43.6% | -63.5% (active) | 51.9% | 61.8% | 10.3% | 43.6% | 31.5% | -52.1% (active) | 61.1% | -50.3% (active) | -65.8% (active) | 23.5% | 58.6% | – | –
11 | Cc1ccc(NCc2cn(-c3ccc(C(=O)O)cc3)nc2-c2ccc(C(=O)O)cc2)cc1 | 92.2% | 107% | 99.7% | – | 94.9% | 103% | 104% | 100% | 102% | 93.1% | 108% | 121% | 92.8% | 103% | 99.3% | 101% | 97.6% | 107% | 86.2%
12 | C=CN(C)S(C)(=O)=O | 32.2% | 91.2% | 39.5% | 17.8% | 34.5% | 39.5% | 111% | 18.5% | 21.9% | 28.3% | 46.2% | -9.3% (active) | 36.5% | 8.18% (active) | 28.8% | 4.91% (active) | 35.5% | – | –
13 | COc1ccc(-c2nc(SCC(C)C)nc(Nc3ccc(C)cc3)c2C#N)cc1 | 73.9% | 65.6% | 52.9% | – | 52.6% | 24.4% | 46.6% | 85.9% | 68.8% | 74.3% | 68.4% | 88.2% | 85.3% | 64.4% | 88.8% | 63.5% | 103% | 73.9% | 81.4%
14 | O=C(Nc1ccc(Cl)c(Cl)c1)O/N=C\c1c(Cl)ccc([N+](=O)[O-])c1Cl | 27% | 58.4% | 11.6% | – | 45.5% | 5.13% (active) | -83.3% (active) | -82.5% (active) | -7.08% (active) | -44.9% (active) | -59.7% (active) | -45.1% (active) | -4.9% (active) | 83.9% | 32% | 4.51% (active) | -49.2% (active) | 6.84% (active) | -90.4% (active)
15 | COc1cc(C(=O)Nc2ccc(N(C)C)cc2)cc(OC)c1OC | 95.4% | 91% | 93.4% | 99.8% | – | 96.4% | 100% | 107% | 42.8% | 80.6% | 96.4% | 95.7% | 99.1% | 91.7% | 89.8% | 96.1% | – | – | –
16 | COc1ccc2cn3c4ccc(O)cc4[nH]c(=O)c3c2c1 | 25.3% | 54.7% | 41% | -48.7% (active) | 19.3% | 24.1% | -7.26% (active) | 11.5% | 13.2% | 41.2% | 23.2% | 2.52% (active) | 21% | 0.201% (active) | -2.73% (active) | -9.1% (active) | 50.1% | – | –
17 | COc1cc(/C(=C2/O[C@@H]([C@H]3COC(C)(C)O3)[C@H]3OC(C)(C)O[C@@H]23)c2ccc3c(c2)OCO3)cc(OC)c1OC | 54% | 102% | 85.3% | 57.3% | -14% (active) | -6.92% (active) | 108% | 60.2% | 40.8% | 29.1% | 21.9% | – | 72% | 76.1% | 93.7% | 25.2% | 58.8% | – | –
18 | CC[C@@H](C)/C=C(C)/C=C/C(=O)c1c(O)c(-c2ccc(OC(=O)[C@@]34CC[C@@](C)(C(=O)O3)C4(C)C)cc2)cn(O)c1=O | 21.8% | 36.8% | -4.05% (active) | -7.48% (active) | 43.6% | -31.8% (active) | 112% | 10.8% | – | – | 36.7% | 31.6% | -1.52% (active) | -9.51% (active) | -35.8% (active) | 16.7% | 2.75% (active) | – | –
